# Most compounds without a hit are left out; they make up all but 1.8% or so of the library.
# Proteasome disasm: inhibitors of ATP-driven 26S proteasome dissociation, primary screen, biochemical, bead-based flow cytometry, GFP-tagged proteasome. anti-FLAG beads, GFP-proteasome disassembly. inhibition of disassembly, % (test concentration not listed). 0.2% of 24,000 active. AID 751, 2007;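 active = inhibition of disassembly above about 33%, limit read from the data; inconclusive = likely self-fluorescent, control bead median signal at least 40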;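 also: plate controls were ATP control with full disassembly for no effect and ATP-gamma-S intact proteasomes for full effect; higher percent means more bead fluorescence retained so stronger block of disassembly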
# S aureus QS inh: S. aureus quorum sensing inhibitors, primary screen, RNAIII-GFP reporter, flow cytometry. inhibition, % at 2 µM. 0.3% of 24,000 active. S. aureus RN6390 RNAIII-GFP reporter, AIP-induced, flow cytometry 3 h. AID 527, 2006;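 active = share of bacteria positive for the green fluorescent reporter and its mean brightness both inhibited by 50% or more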;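 also: 0% = AIP-stimulated control and 100% = unstimulated bacteria without AIP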
# VLA-4 antagonist: inhibitors of LDV-FITC binding to Mn2+-activated VLA-4, primary screen, Jurkat cells; 0.2% of 24,000 active; inhibition, % at 10 µM (by protocol); LDV-FITC binding with Mn2+, flow cytometry; 100% = Mn2+-driven binding gain fully reversed; AID 529, 2006;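 active = inhibition above 50%; inconclusive = compound itself fluorescent, judged against control cell fluorescence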;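 also: 0% = Mn2+ stimulated cells lacking compound and 100% = ligand binding without Mn2+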
# Target sequence (P13612 whole entry, looked up): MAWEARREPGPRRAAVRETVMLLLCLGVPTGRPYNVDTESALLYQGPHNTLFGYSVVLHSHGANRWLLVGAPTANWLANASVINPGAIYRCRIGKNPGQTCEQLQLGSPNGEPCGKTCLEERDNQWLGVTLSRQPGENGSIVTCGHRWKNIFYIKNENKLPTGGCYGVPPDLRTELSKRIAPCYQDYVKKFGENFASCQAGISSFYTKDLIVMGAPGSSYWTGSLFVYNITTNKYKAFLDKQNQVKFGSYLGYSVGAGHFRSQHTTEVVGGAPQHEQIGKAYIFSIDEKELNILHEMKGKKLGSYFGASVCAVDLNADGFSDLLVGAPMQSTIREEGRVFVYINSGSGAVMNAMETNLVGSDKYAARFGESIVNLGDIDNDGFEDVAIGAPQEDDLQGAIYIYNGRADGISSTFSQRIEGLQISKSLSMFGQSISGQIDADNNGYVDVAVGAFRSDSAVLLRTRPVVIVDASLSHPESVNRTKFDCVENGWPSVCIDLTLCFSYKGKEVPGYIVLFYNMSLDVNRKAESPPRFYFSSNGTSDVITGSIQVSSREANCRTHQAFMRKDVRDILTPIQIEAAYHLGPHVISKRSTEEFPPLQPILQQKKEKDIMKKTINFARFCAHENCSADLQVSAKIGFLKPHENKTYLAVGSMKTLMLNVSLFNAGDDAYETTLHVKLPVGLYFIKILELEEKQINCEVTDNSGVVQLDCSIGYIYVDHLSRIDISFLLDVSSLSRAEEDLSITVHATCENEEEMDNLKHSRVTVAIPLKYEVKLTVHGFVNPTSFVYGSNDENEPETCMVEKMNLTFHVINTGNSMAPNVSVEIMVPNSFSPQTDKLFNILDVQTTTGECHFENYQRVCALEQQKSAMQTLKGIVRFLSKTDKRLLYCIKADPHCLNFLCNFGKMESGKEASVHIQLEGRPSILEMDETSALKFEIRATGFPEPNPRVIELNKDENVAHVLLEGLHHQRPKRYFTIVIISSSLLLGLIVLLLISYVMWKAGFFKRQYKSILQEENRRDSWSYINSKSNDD
# Autofluor Jurkat: compound autofluorescence on Jurkat cells, primary screen, artefact control for VLA-4 allosteric ligand project, cell-based, flow cytometry | stronger effect = higher value; 1 = vehicle-only cell background | fluorescence ratio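 (tested at 10 µM compound in the well)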 | 0.61% of 24,000 active;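 active = fluorescence ratio above 2.44, which is 1 plus 3 SD of all ratios; inconclusive = signal too bright to measure linearly, ratio around 10 or more; inactive = fluorescence ratio below 2.44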;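 also: green fluorescence of cells measured with 488 nm excitation and 530 nm emission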
# Prostate diff: activators of LNCaP prostate cell differentiation, primary screen, flow cytometry side scatter. side scatter shift, % at 10 µM. 4 d. 0.56% of 24,000 active. AID 795, 2007;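 active = side scatter shift above 30%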;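 also: androgen-responsive LNCaP prostate cancer cells in charcoal-stripped serum medium; percent of cells past a gate set so DMSO wells show 10% shift; higher shift means more granular cells and more differentiation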
# VLA-4 allo ag: enhancers of LDV-FITC binding to VLA-4 integrin, primary screen, Jurkat cells, flow cytometry | Integrin alpha-4 (Homo sapiens), P13612 | activation, % at 10 µM (by protocol) | 24,000 tested, under 10 active | AID 528, 2006;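 active = fluorescent ligand binding to cells raised by more than 40% of the manganese-induced maximum; inconclusive = compound's own fluorescence above 85% of the ligand control signal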;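 also: 0% = ligand binding without compound and 100% = manganese-stimulated maximal binding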
# * = called active by the depositor; ? = inconclusive; · = no result given.
SMILES,Proteasome disasm,S aureus QS inh,VLA-4 antagonist,Autofluor Jurkat,Prostate diff,VLA-4 allo ag
COc1cccc(NS(=O)(=O)c2ccc(Br)s2)c1,2,13,?,2.9*,12,?
Cn1cc(/C=N/n2cnc3sc4c(c3c2=O)CCCC4)c2ccccc21,-1,68*,-25,1,2,7
Cc1nn(C(C)(C)C)c(OC(=O)C2CCCC2)c1S(=O)(=O)c1ccccc1,1,89*,-22,0.93,5,-2
CCCCCCNC(=O)CC(NS(=O)(=O)c1ccc(NC(C)=O)cc1)C(C)C (stereo not given),2,7,4,1,3,3
COc1ccc(CCNC(=O)CN2C(=O)C3(OCCCO3)c3ccccc32)cc1OC,0,-4,-7,1,16,1
Cc1noc(C)c1S(=O)(=O)Nc1ccc(C(=O)NCCc2ccccc2)cc1,-3,-7,55*,1.1,16,-5
CC(=O)c1ccc(NC2OC(C)C(O)C(O)C2O)cc1 (stereo not given),-2,0,-1,1.1,3,0
COc1ccccc1OCc1ccc(C(=O)Nc2ccncc2)o1,2,0,-18,1,9,2
CCOc1cccc2cc(-c3nnc(NCc4ccco4)s3)c(=O)oc12,-1,0,?,1.6,9,?
CN1C2C=C3C(C#N)=C(N)C(C#N)(C#N)[C@@H](c4ccc(Cl)cc4)[C@@H]3C1CC2 (stereo not given in full),-1,-4,?,1.2,8,2
CCOc1ccccc1N1CCN(c2nc(N)c(C#N)c(CC#N)c2C#N)CC1,19,0,?,5.2*,4,?
COC(=O)c1ccc2c(=O)n(Cc3ccco3)c(SCC(=O)Nc3ccc(C)c(Cl)c3)nc2c1,1,3,-5,1,34*,1
CC(C)C(c1nnnn1C1CCCC1)N1CCN(C(=O)c2ccco2)CC1 (stereo not given),0,-3,1,1.1,4,1
O=C(Nc1ccon1)c1cnc2sccn2c1=O,-1,0,?,2.5*,12,?
COC(=O)C1C(=O)C2=C(CC1C)NC(C)=C(C(=O)OCCOc1ccccc1)C2c1ccc(C)o1 (stereo not given),1,-8,10,1.1,10,-6
O=C1CC(N2CCN(c3ccccc3)CC2)C(=O)N1c1ccc2c(c1)OCCO2 (stereo not given),·,3,·,·,·,·
Cc1noc(/C=C/c2ccco2)c1S(=O)(=O)N1CCC(C(=O)N2c3ccccc3CC2C)CC1 (stereo not given),105*,2,-4,1.1,11,2
O=C(Nc1nc2ccccc2s1)C1CC(=O)N(c2ccc(Br)cc2)C1 (stereo not given),·,13,·,·,·,·
O=C(NC1(C(F)(F)F)C(=O)Nc2c1c(=O)[nH]c(=O)n2Cc1ccco1)C1CC1 (stereo not given),6,-5,0,1.1,2,7
C=CCN(C1CCCCC1)S(=O)(=O)c1ccc2c(c1)oc(=O)n2C,1,8,?,2.4,13,?
CN(C)c1ccc(-c2nn3c(-c4ccc(Cl)cc4Cl)nnc3s2)cc1,1,0,-8,1,39*,4
Cc1nc2ccccc2c2oc(C(=O)NCc3ccccn3)cc12,0,0,-8,1,4,-4
COc1ccc(-c2nc3ncccn3c2Nc2ccc3c(c2)OCCO3)cc1,0,-1,-1,1.1,9,-7
C=CCOC(=O)C1C(=O)CC(C)(O)C(C(=O)OCC=C)C1c1ccc(OCC)cc1 (stereo not given),-1,-2,-34,1.1,22,-10
Cc1cc(NC(=O)C2CCN(S(=O)(=O)c3cnc[nH]3)CC2)ccc1Br,0,-4,?,1.3,3,?
Cc1noc(C)c1S(=O)(=O)N1CCC(C(=O)N2CCN(C(=O)c3ccco3)CC2)CC1,-1,-2,-15,1.1,1,4
CCCc1noc2c1C(c1ccoc1)C(C#N)=C(N)N2 (stereo not given),1,-2,12,0.97,8,-7
